Measurements from PubChem BioAssay AID1159580 (chemical genetic matrix, 2015).
Among all 5,500 compounds or so, about 2,000 (36%) were called active. Not shown: some 18% with an inconclusive outcome. No stated cut-off is given here; in the data, active means normalized growth mostly below about 0.91 (no sharp cut-off); inconclusive means no clear call, values can overlap the other calls; inactive means mostly above about 0.92. Some of the results follow.

Experiment: chemical genetic growth profiling, strain panel (AID 1159580);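 further: tested at 20 µM; growth read once vehicle control cultures reached saturation at 30 °C; 1 = growth at the plate median or of vehicle wells; lower values mean less growth of the strain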
Settings: S. cerevisiae deletion strains, growth OD

Measured: normalized growth

Oc1c(Cl)cc(Cl)cc1/C=N\NC(=S)Nc1cc(C(F)(F)F)cc(C(F)(F)F)c1
inactive: locus YDL101C, strain DUN1, hits give low values 0.922 | locus YJL128C, strain PBS2, hits give low values 0.905 | locus YPR106W, strain ISR1, hits give low values 0.922 | locus YPR111W, strain DBF20, hits give low values 0.905
active: locus YAR019C, strain CDC15, hits give low values 0.815 | locus YBL105C, strain PKC1, hits give low values 0.899 | locus YBR135W, strain CKS1, hits give low values 0.884 | locus YBR136W, strain MEC1, hits give low values 0.888 | locus YBR160W, strain CDC28, hits give low values 0.893 | locus YDL017W, strain CDC7, hits give low values 0.889 | locus YDL028C, strain MPS1, hits give low values 0.878 | locus YDL108W, strain KIN28, hits give low values 0.88 | locus YDL132W, strain cdc53, hits give low values 0.811 | locus YDL214C, strain PRR2, hits give low values 0.179 | locus YDR052C, strain DBF4, hits give low values 0.894 | locus YDR054C, strain cdc34, hits give low values 0.491 | locus YDR226W, strain ADK1, hits give low values 0.886 | locus YDR477W, strain SNF1, hits give low values 0.285 | locus YER123W, strain YCK3, hits give low values 0.158 | locus YER133W, strain GLC7, hits give low values 0.338 | locus YFL009W, strain cdc4, hits give low values 0.611 | locus YFL029C, strain CAK1, hits give low values 0.784 | locus YFR003C, strain YPI1, hits give low values 0.853 | locus YFR019W, strain FAB1, hits give low values 0.111 | locus YFR028C, strain CDC14, hits give low values 0.857 | locus YGR040W, strain KSS1, hits give low values 0.35 | locus YGR052W, strain FMP48, hits give low values 0.132 | locus YGR092W, strain DBF2, hits give low values 0.0943 | locus YHR030C, strain SLT2, hits give low values 0.126 | locus YHR079C, strain IRE1, hits give low values 0.103 | locus YHR082C, strain KSP1, hits give low values 0.151 | locus YHR205W, strain SCH9, hits give low values 0.121 | locus YIL147C, strain SLN1, hits give low values 0.887 | locus YJL095W, strain BCK1, hits give low values 0.136 | locus YJL157C, strain FAR1, hits give low values 0.128 | locus YJR016C, strain ILV3, hits give low values 0.722 | locus YJR066W, strain TOR1 (second series), hits give low values 0.118 | locus YJR066W, strain TOR1, hits give low values 0.119 | locus YKL048C, strain ELM1, hits give low values 0.166 | locus YKL067W, strain YNK1, hits give low values 0.137 | locus YKL101W, strain HSL1, hits give low values 0.12 | locus YKL193C, strain SDS22, hits give low values 0.858 | locus YKL203C, strain TOR2, hits give low values 0.132 | locus YLR113W, strain HOG1, hits give low values 0.171 | locus YLR133W, strain CKI1, hits give low values 0.12 | locus YLR403W, strain SFP1, hits give low values 0.159 | locus YML070W, strain DAK1, hits give low values 0.116 | locus YMR001C, strain CDC5, hits give low values 0.805 | locus YMR205C, strain PFK2 (second series), hits give low values 0.157 | locus YMR277W, strain FCP1, hits give low values 0.811 | locus YNL006W, strain LST8, hits give low values 0.673 | locus YNL020C, strain ARK1, hits give low values 0.117 | locus YNL161W, strain CBK1, hits give low values 0.789 | locus YNL183C, strain NPR1, hits give low values 0.245 | locus YNL207W, strain RIO2, hits give low values 0.858 | locus YNL222W, strain SSU72, hits give low values 0.885 | locus YNL307C, strain MCK1 (second series), hits give low values 0.114 | locus YOL078W, strain AVO1, hits give low values 0.856 | locus YOL136C, strain PFK27, hits give low values 0.139 | locus YOR061W, strain CKA2, hits give low values 0.114 | locus YOR119C, strain RIO1, hits give low values 0.217 | locus YOR231W, strain MKK1, hits give low values 0.128 | locus YOR329C, strain SCD5, hits give low values 0.56 | locus YPL031C, strain PHO85, hits give low values 0.163 | locus YPL153C, strain RAD53, hits give low values 0.171 | locus YPL204W, strain HRR25, hits give low values 0.121 | locus YPL209C, strain IPL1, hits give low values 0.891 | locus YPL256C, strain CLN2, hits give low values 0.158 | locus YPR025C, strain CCL1, hits give low values 0.893 | strain NNK1, hits give low values 0.272 | strain TSCII, hits give low values 0.621
